Experimental data: PubChem BioAssay AID651871 (Sanford-Burnham Center for Chemical Genomics, 2012)
Several values for one entry are separate records, joined by “and”; a condition that tells them apart may be missing. Equal values may be shown once.

These compounds were tested on HL-1 (assay: protection of cardiomyocytes from stress damage, SAR follow-up, cell-based, panel, H9c2 and HL-1, ATP luminescence, set 2 (AID 651871;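 note: cells exposed to stressor for 2 h before ATP readout; reference of the scale not given here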)). Conditions: H9c2/HL-1 cardiomyocytes, 2-deoxyglucose stress, with 2-deoxyglucose; run 1, at 79 µM (top of the series).

| SMILES | activity (protection/inhibition) |
| --- | --- |
| CCOC(=O)c1cccc(NC(=O)CNC(=O)c2cc(-c3cc(OC)c(OC)c(OC)c3)nc3ccccc23)c1 | 101% |
| COc1ccc2nc(-c3cc(OC)c(OC)c(OC)c3)cc(C(=O)NCC(=O)Nc3ccc(C(C)=O)cc3)c2c1 | 115% |
| COc1ccc2c(c1OC)C(=O)N1c3ccccc3C(=O)N(Cc3cccc(Cl)c3Cl)C21 (stereo not drawn) | 41.2% and 40.9% and -9.68% |
